Mot1-301 SUMO = blocks SUMOylation pathway, rescuing yeast Mot1-301 growth. growth rescue, % at 18.8 µM. S. cerevisiae Mot1-301 growth rescue, ATP luminescence, 38.5C; percent above DMSO median, 100 means doubled. AID 2716. 320,000 tested, 1% active;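 active means every valid replicate shows activation above 250% relative to neutral control wells; inactive means the rest, any valid replicate at or below 250%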
HDAC3 inhib = human HDAC3 inhibition | O15379 | recombinant HDAC3, fluorogenic peptide/trypsin coupled, fluorescence | inhibition, % at 8.3 µM | 320,000 tested, 0.15% active | AID 2718; in the data active means inhibition above about 26%, passing the limit was not always enough
IDE act = activators of human insulin-degrading enzyme in cells; AID 493087; activation, % at 5.96 µM; HEK cells, FAbeta-B cleavage, fluorescence polarization; 0% vehicle, 100% cell-free pure enzyme wells; P14735; 340,000 tested, 0.073% active;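 active means activation above the mean of all tested compounds plus 3 SD, set per screening campaign, cut at about 17% in these data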
LANA-H2A inh = blocks KSHV LANA binding to histone H2A/H2B; Q9QR71; cell-free LANA-H2A/H2B peptide, fluorescence polarization; inhibition, % (test concentration not listed); 320,000 tested, 0.6% active; AID 2629; in the data active means inhibition mostly above about 10%, no sharp cut-off; inactive means mostly below about 6.7%
IDE cell inh = inhibitors of human insulin-degrading enzyme in cells. HEK cells, FAbetaB cleavage, fluorescence polarization. inhibition, % at 5.59 µM. 320,000 tested, 0.41% active;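 active means percent inhibition above the average of all tested compounds plus 3 SD, set per screening campaign, cut at about 16% in these data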;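 further: IDE supplied by intact live HEK cells; FP after avidin binding of uncleaved biotin substrate so inhibition keeps polarization high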
A number is an active result; 0 = inactive; - = not tested or not shown; + = active, no number. Only some compounds are listed: those with a hit (about 2.1% of all), similar ones and a draw of the others.

SMILES	Mot1-301 SUMO	HDAC3 inhib	IDE act	LANA-H2A inh	IDE cell inh
NS(=O)(=O)c1ccc(NS(=O)(=O)c2ccc(NC(=O)c3ccc(-c4ccccc4)cc3)cc2)cc1	0	0	0	0	36
Cc1cc(CNC(=O)[C@H]2C[C@@H]2[C@H](NP(=O)(c2ccccc2)c2ccccc2)c2ccccc2)nn1C	0	0	-	24	0
NC(=O)c1ccc(NC(=O)COC(=O)c2ccc(Cl)nc2)cc1	0	0	0	12.0	0
CCCc1nc(SCC(=O)O)c2sc(=S)n(-c3ccccc3)c2n1	0	0	0	0	0
O=C(c1ccccc1)c1ccc2c(c1)OCCOCCOCCOCCO2	0	0	0	0	0
C=C(C)COc1ccc(-c2[nH]ncc2Oc2ccccc2OC)c(O)c1	0	0	0	0	0
O=C(Cc1ccc(Cl)cc1)NNC1CC(=O)N(c2ccc3ccccc3c2)C1=O (stereo not given)	289.0	0	0	0	0
O=C(NNC(=O)C1CCCN(c2ncccn2)C1)c1ccncc1 (stereo not given)	0	0	0	11.6	0
CCN(CC)S(=O)(=O)c1ccc(N2CC(C(=O)NCCc3ccc(Cl)cc3)CC2=O)cc1 (stereo not given)	0	0	0	+	0
COc1ccccc1C(=O)O/N=C(\N)c1ccccn1	0	0	0	0	0
COc1ccc(CN(C)CC(=O)NCC(=O)Nc2c(C)cccc2C)cc1	0	0	0	0	0
COC(=O)c1ccc(NC(=O)COc2ccc([N+](=O)[O-])cc2)cc1	0	0	0	20	0
NC(=O)COc1ccc(Nc2nnc(-c3ccc(O)cc3)c3ccccc23)cc1	0	0	0	18.8	0
CC(C)Cc1nnc(NC(=O)C2CC(=O)N(c3ccc4c(c3)OCCO4)C2)s1 (stereo not given)	0	0	0	0	0
NC(=O)C1=C[C@@H](c2ccccc2)C[C@@H](OCCCCO)O1	0	0	0	0	0
Cc1ccc(S(=O)(=O)NC2CCCCC2)cc1	0	0	0	45.2	0
CCOc1ccc(CCNC(=O)COC(=O)c2nn(C)c(=O)c3ccccc23)cc1OCC	0	0	0	12	0
C/C(=N\Nc1ccc(Cl)c(C(=O)O)c1)c1ccc(N2CCOCC2)cc1	0	0	0	11	0
CC(OC(=O)c1ccccc1O)C(=O)Nc1ccc(Cl)cn1 (stereo not given)	0	0	0	0	0
COc1ccc(C(=O)C2CCCN(C3Cc4ccccc4C3)C2)c(OC)c1 (stereo not given)	0	0	0	0	0
Cc1c(OCC(=O)N2C[C@H]3C[C@@H](C2)c2cccc(=O)n2C3)ccc2c3c(c(=O)oc12)CCCC3	0	0	0	0	0
CCOC(=O)CSc1ncnc2c1nnn2-c1ccc(F)cc1	0	0	0	0	0
O=C(O)/C(=C\c1cn(-c2ccccc2)nc1-c1cccnc1)NC(=O)c1ccccc1	0	0	0	0	0
Cc1cccc(C)c1NC(=O)CN(C)C(=O)c1ccc2c(=O)n3c(nc2c1)CCC3	0	0	0	15.1	0
CCCC1=NN2C(=N)/C(=C\c3ccc(SCc4ccco4)o3)C(=O)N=C2S1	0	0	0	0	18
SMILES	Mot1-301 SUMO	HDAC3 inhib	IDE act	LANA-H2A inh	IDE cell inh
CCc1cc(-c2nc(N)ncc2-c2ccc(Br)cc2)c(O)cc1OC	0	0	0	19	0
COc1cc(OC)c(C2CC(=O)N3CN(c4ccccc4)CSC3=C2C#N)cc1OC (stereo not given)	0	42	0	0	0
CSC(=NS(=O)(=O)c1ccc(N)cc1)NS(=O)(=O)c1cccs1	-	-	0	-	-
O=C1NCCN(CC2CCN(CC3CCCC3)CC2)C1=O	-	-	0	-	-
CCN(CC)S(=O)(=O)c1cccc(NC(=O)CN2C(=O)NC3(CCC(C)CC3)C2=O)c1 (stereo not given)	-	-	0	-	-
Cc1ccc(NC(=O)CCN2CC(C)OC(C)C2)cc1C (stereo not given)	0	0	0	0	0
CCN(CC)C(=O)[C@H]1CC(CC(=O)NC(C)(C)C)C(=O)N2CCc3c([nH]c4ccc(OC)cc34)[C@]12C (stereo not given in full)	-	-	0	-	-
O=C(OCCc1ccccn1)c1cccc([N+](=O)[O-])c1	-	-	0	-	-
CC(C)CN(C(=O)CCC(=O)OCC(=O)N(C)c1ccccc1)c1c(N)n(CC(C)C)c(=O)[nH]c1=O	514.9	0	0	0	0
C=C(C)COc1ccc(-c2[nH]ncc2Oc2ccc(OC)cc2)c(O)c1	0	-	21	0	0
CC(Oc1ccc(Cl)cc1)C(=O)Nc1nccs1 (stereo not given)	0	0	0	21.2	0
CC(C)CN(CC(C)C)C(=O)CN1C(=O)NC2(CCCc3ccccc32)C1=O (stereo not given)	0	0	0	0	0
N#Cc1c(-c2ccc(Cl)cc2)c2c([nH]c1=O)-c1ccccc1OC2	0	0	0	0	16
O=C(C1CCN(S(=O)(=O)Cc2ccccc2)CC1)N1CCN(c2ncccn2)CC1	0	0	0	0	0
CC(C)CN(C(=O)CCC(=O)OCC(=O)c1ccc(F)c(F)c1)c1c(N)n(CC(C)C)c(=O)[nH]c1=O	0	0	0	0	0
COc1ccc(CCNC(=O)c2cccn2C)cc1	0	0	0	30	0
O=c1cc(COc2ncnc3c(Cl)cc(Cl)cc23)nc2sccn12	0	-	0	0	0
O=C(NCC1CCCO1)C1CCN(S(=O)(=O)c2cc(Cl)ccc2Cl)CC1 (stereo not given)	0	0	0	13	0
O=C(CSc1nnc2ccc(-c3ccccn3)nn12)N1CCCC1	-	-	0	-	-
Oc1c(C=Nc2ccc(Cl)cn2)sc2ccccc12	0	0	0	0	0
Cc1ccc(CNC(=O)CCS(=O)(=O)c2ccc(C)cc2)cc1	0	0	0	0	0
CC(NC1CCCCC1)C(=O)NN=C(c1ccccc1)c1ccccc1 (stereo not given)	0	0	0	130	0
O=C(CSc1nnc(CNC(=O)c2cccs2)o1)NCCc1ccccc1	0	0	0	35.6	0
O=C(CN1C(=O)C2C3C=CC(C3)C2C1=O)NCc1ccc2c(c1)OCO2 (stereo not given)	0	0	0	19	0
CSCC(O)Cn1[nH]c(=O)c2cc(Cl)c(Cl)cc2c1=O (stereo not given)	0	0	0	15.6	0
SMILES	Mot1-301 SUMO	HDAC3 inhib	IDE act	LANA-H2A inh	IDE cell inh
CCOC(=O)c1c(C)[nH]c(C(=O)OCC(=O)N2CCN(S(=O)(=O)c3ccc(C)cc3C)CC2)c1C	0	0	0	122.3	0
O=C(c1cc2cc(Br)ccc2o1)N1CCN(c2ccccc2)CC1	0	0	0	16.0	0
CCCC1=NN2C(=N)/C(=C\c3cc(C)n(Cc4ccccc4)c3C)C(=O)N=C2S1	0	0	0	0	0
COCCCNc1nc(N)c([N+](=O)[O-])c(N2CCCCCC2)n1	0	0	0	0	0
COc1ccc(NC(=S)Nc2ccc(Oc3ccccc3)cc2)cc1	277	0	0	0	0
C#CCOCCOCCOCCNc1nc(N2CCN(C(=O)CCCCCCCCCCNC(=O)[C@@H](CCSC)n3cc(CCO)nn3)CC2)nc(N2CCN(C(=O)CCCCCCCCCCNC(=O)[C@H](CCCN=C(N)N)n3cc(C[C@@H](C)CC)nn3)CC2)n1	0	69	45	0	0

Bioassay records as filed in PubChem BioAssay.
